Screens: PubChem BioAssay, National Center for Advancing Translational Sciences (NCATS)
Only some compounds are listed: those with a hit (about 2.5% of all), similar ones and a draw of the others.
aSyn yeast inh = inhibitors of alpha-synuclein toxicity in yeast | AID 652106 | Yeast expressing alpha-synuclein, growth rescue, BacTiter-Glo, 24 h | hit rate 0.14% among 370,000 | Potency, µM (doses to about 46.1 µM), without a hit: at the top dose growth rescue (activation), actives largely listed as activators; also: potency is read from the fitted curve at half-maximal effect; % of control where 0% means no effect; nearly all actives have a fitted effect of over 65% in size
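Galactose-induced alpha-syn yeast (OD600=0.02, raffinose-pregrown) + pinned cpd, 24 hr, 30 deg C; growth by BacTiter-Glo luminescence. Growth restoration scores as activation.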
Anesthetic bind = candidate novel general anesthetic via apoferritin binding; apoferritin/1-aminoanthracene competitive binding, fluorescence; Potency, µM (series often up to 77.5 µM), without a hit: at the top dose activity change, negative = displacement, usual class: inhibitors; hit rate 0.074% among 350,000; AID 485281; also: potency is read from the fitted curve at half-maximal effect; % is scaled to controls: 0 for no effect and ±100 for the full control effect; nearly all actives have a fitted effect of over 20% in size
Target sequence (P02791 2-175 limits assumed): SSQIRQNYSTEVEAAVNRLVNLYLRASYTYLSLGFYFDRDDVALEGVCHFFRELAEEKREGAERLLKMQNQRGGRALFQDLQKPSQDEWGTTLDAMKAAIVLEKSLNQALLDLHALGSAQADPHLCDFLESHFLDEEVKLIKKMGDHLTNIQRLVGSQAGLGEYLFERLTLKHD
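10 uM apoferritin + 50% sat. 1-AMA, PBS; cpd 10 min RT; Ex380/Em535 endpoint; normalized to free probe vs complex; 4-param Hill fit; propofol titration as pos. ctrl.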
CCT chaperon mod = changes cytosolic chaperonin activity; purified chaperonin ATPase assay, HTRF ADP detection, 30 min; activity change, % (test concentration not listed), hits read low; hit rate 0.3% among 360,000; in the data active = activity change below about -30%; also: % is scaled to controls: 0 for no effect and ±100 for the full control effect
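First, chaperonin was dispensed at 40 nM or 20 nM final depending on batch activity. Next, compounds were pinned at 76 uM and ATP added at 10 uM. After 30 min at 37 °C, ADP detection reagents ran 30 min at ambient temperature.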
pAkt inh = inhibitors of Akt phosphorylation | activity change, % for hits at 50 µM | AID 651550 | hit rate 0.32% among 360,000 | Neuro2A IGF-stimulated pAkt S473 HTRF, 20 min; stronger effect = lower value; in the data active = activity change below about -80%; inconclusive = mostly about -51% to -80%; also: % is scaled to controls: 0 for no effect and ±100 for the full control effect
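Neuro2A cells in DMEM with 0.5% FBS, overnight at 37 deg C, given compound at single 50 µM final, then IGF (6 nM final) for 20 min at 37 deg C. Lysed; phospho-Akt Ser473 by HTRF after 24 h, 665/615 ratio.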
TDP43 rescue = TDP-43 toxicity inhibition in yeast; hit rate 1.8% among 410,000; TDP-43 expressing yeast growth rescue, BacTiter-Glo, 24 h; Potency, µM (titrated, usually from 46.1 µM), for the others: top-dose growth rescue (activation), hits mostly activators; AID 652104; also: potency is read from the fitted curve at half-maximal effect; % of control where 0% means no effect; nearly all actives have a fitted effect of over 50% in size
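In this qHTS, compounds that restore growth of yeast expressing TDP-43 appear as activators. Cells (OD600=0.02, galactose medium, raffinose-pregrown) are incubated with compound 24 hr at 30 deg C and growth is quantified by BacTiter-Glo.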
Mito fusion yeast = mitochondrial division inhibition or fusion activation | S. cerevisiae fusion-defective mutant growth rescue, CellTiterGlo 48 h | hit rate 0.23% among 320,000 | AID 485298 | Potency, µM (series often up to 46.1 µM), for the others: at the top dose growth rescue (activation), actives largely listed as activators; also: potency is read from the fitted curve at half-maximal effect; % of control where 0% means no effect; nearly all actives have a fitted effect of over 45% in size
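Yeast fusion mutant, YPEG (non-fermentable carbon), compound, 48 h at 37C non-permissive; CellTiterGlo added, 10 min RT, luminescence read. Rescued growth = division inhibition.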
The depositor's hits bear a star; i = inactive; ? = inconclusive; . = no result shown; [ ] = another dose, or the depositor's remark. Unless noted, calls follow the shape of the dose curve; as a rule, active = well fitted curve in the direction sought with a large enough effect; inconclusive = small, poorly fitted or top-dose-only effect, or another doubt; inactive = no such curve, though single readings can be large; an effect the other way counts as inactive or inconclusive.

SMILES	aSyn yeast inh	Anesthetic bind	CCT chaperon mod	pAkt inh	TDP43 rescue	Mito fusion yeast
Cc1cc(C)n(C(=O)CNc2cccc(Cl)c2C)n1	3.2%	-9.4%	0.7	i	16.4%	2.5%
CCOC(=O)C(=O)Cc1nc(OCc2ccccc2)cc(OCc2ccccc2)n1	-1.6%	.	-39.1*	i	-6.5%	.
CCC1CCCCN1Cc1nc2c(c(=O)n(C)c(=O)n2C)n1Cc1c(F)cccc1Cl (stereo not drawn)	0.3%	.	.	.	.	.
NS(=O)(=O)c1cccc(NC(=O)CCSc2ccccc2Cl)c1	3.4%	-13.1%	-1.6	i	8.6%	-4.1%
COc1ccc(-c2noc(CSc3nnc(Cc4ccccc4)n3-c3ccc(F)cc3)n2)cc1	.	2.4%	.	.	35.5µM*	.
COc1cc(CCC(=O)NCc2ccc(S(N)(=O)=O)cc2)cc(OC)c1OC	3.4%	17.8%	-93.6*	i	-6.9%	-6.0%
CCOC(=O)CC1=C(C(=O)OCC)C(c2ccncc2)C(C#N)=C(N)O1 (stereo not drawn)	-5.1%	-8.0%	0.1	-116.4%*	3.8%	0.3%
CCN(CC)C(=S)SCC(=O)c1ccc(Br)cc1	16.6%	?	-1.8	i	?	11.2µM*
CC(C)n1ncc2c(C(=O)Nc3cccc(C#N)c3)cc(C3CC3)nc21	2.0%[1.84 µM]	.	-1.2	i	22.4µM*	15.8µM*
Clc1ccc(-c2nnc(-c3ccco3)nc2N2CCCCC2)cc1	-7.5%	-12.0%	0.5	i	?	11.2µM*
CC1C(=O)N(Cc2cn(Cc3ccco3)nn2)CCS(=O)(=O)N1Cc1ccc(-c2ccccc2)cc1 (stereo not drawn)	7.6%	.	-1.3	i	25.8%	.
Cc1nc2ccccc2c(C)c1C(=O)c1ccccc1	2.8%	-17.8%	0.4	i	14.1µM*	5.5%
O=C(Nc1ccc(OCc2ccccc2)cc1)c1cccc([N+](=O)[O-])c1	-3.2%	-16.8%	-45.8*	i	4.5%	-0.5%
CSCC[C@H](N)C(=O)N[C@@H](CO)C(=O)N[C@@H](CCCN=C(N)N)C(=O)N1CCC[C@H]1C(=O)N[C@@H](C)C(=O)N[C@@H](CS)C(=O)N1CCC[C@H]1C(=O)N[C@@H](CC(N)=O)C(=O)N[C@@H](CC(=O)O)C(=O)N[C@@H](CCCCN)C(=O)N[C@@H](Cc1ccc(O)cc1)C(=O)N[C@@H](CCC(=O)O)C(=O)O	.	0.7%	.	.	.	.
Cc1cccc(NC(=O)c2sc3nc4c(cc3c2N)CN(C(C)C)CC4)c1	.	-14.0%	.	.	?	.
COc1ccccc1NC(=O)CSc1nnc(COc2ccc(Cl)cc2)o1	25.8%	?	-0.8	i	20.4%	-4.6%
Cc1noc(C)c1-c1ccc2ncnc(NCc3cccc(-c4ccccc4)c3)c2c1	.	-18.8%	.	.	.	-17.8%
COc1ccc(C2=Nn3c(nnc3-c3ccco3)SC2)cc1	7.2%	-12.1%	-0.9	i	22.4µM*	3.4%
O=C(Cn1cnc2ccccc2c1=O)Nc1ccc2c(c1)OCCO2	2.8%	-8.0%	-2.8	i	-17.2%	-2.2%
CC1CCN(CCCNC(=O)c2cc(Sc3ccc(F)cc3)nc3ccccc23)CC1	.	-12.2%	.	.	17.6%	.
CCOc1ccc(CNCc2c(C(=O)O)n(Cc3ccc(OC)cc3)c3ccccc23)cc1	.	-3.8%	.	.	26.8%	.
Cc1cc(-c2ccc(C)c(S(=O)(=O)NCCc3ccc(S(N)(=O)=O)cc3)c2)on1	4.5%	-10.2%	0.7	i	8.0%	-0.2%
O=C(NCc1ccc2c(c1)OCO2)c1ccc(COc2cc(Cl)ccc2Cl)o1	6.9%	?	-1.2	i	?	14.1µM*
c1ccc(CCNc2ncnc3c2cnn3-c2ccccc2)cc1	-18.1%	-12.6%	-0.9	i	15.8µM*	?
Clc1cccc2sc(N3CCOCC3)nc12	6.3%	.	-1.4	i	22.7%	.
CC1CC(C)CN(C(=O)c2cccc(S(=O)(=O)Nc3cc(C(F)(F)F)ccc3Cl)c2)C1 (stereo not drawn)	-13.6%	-21.1%	-3.1	i	-9.0%[0.397 µM]	15.8µM*
CCn1c(-c2ccc3ncccc3c2)n[nH]c1=S	.	-8.6%	1.8	.	13.1%	-2.7%
CCOC(=O)c1ccc(N2C(=O)CC(N3CCC(Nc4ccc(F)cc4)CC3)C2=O)cc1 (stereo not drawn)	-62.0%	-7.7%	-64.6*	i	-8.3%	-5.2%
